LEDGF integ inh – blocks HIV-1 LEDGF/p75-dependent DNA integration | TR-FRET IN-LEDGF/p75 DNA integration, Eu/Cy5 | 0.64% of 370,000 active | inhibition, % at 3.7 µM;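 active = inhibition above the screen-wide mean plus 3 SD, cut at about 13% in these data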;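 also: signal is the Cy5 over europium emission ratio at 671 and 618 nm; 0% = plate median of compound wells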
PLCb3 inh – blocks human PLC-beta3 enzyme activity. inhibition, % at 12.2 µM. AID 720704. Purified PLC-beta3, fluorogenic substrate, fluorescence. 0.18% of 370,000 active. Q01970; in the data active = inhibition above about 11%;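 also: 0% = median of compound wells on plate and 100% = full blocker control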
MBD2 inh – blocks human MBD2 binding to methylated DNA | Q9UBB5 | TR-FRET, MBD2 binding to methylated oligonucleotide | inhibition, % at 4.4 µM | 0.31% of 370,000 active; in the data active = inhibition above about 13%
Target sequence (Q9UBB5 whole entry, looked up): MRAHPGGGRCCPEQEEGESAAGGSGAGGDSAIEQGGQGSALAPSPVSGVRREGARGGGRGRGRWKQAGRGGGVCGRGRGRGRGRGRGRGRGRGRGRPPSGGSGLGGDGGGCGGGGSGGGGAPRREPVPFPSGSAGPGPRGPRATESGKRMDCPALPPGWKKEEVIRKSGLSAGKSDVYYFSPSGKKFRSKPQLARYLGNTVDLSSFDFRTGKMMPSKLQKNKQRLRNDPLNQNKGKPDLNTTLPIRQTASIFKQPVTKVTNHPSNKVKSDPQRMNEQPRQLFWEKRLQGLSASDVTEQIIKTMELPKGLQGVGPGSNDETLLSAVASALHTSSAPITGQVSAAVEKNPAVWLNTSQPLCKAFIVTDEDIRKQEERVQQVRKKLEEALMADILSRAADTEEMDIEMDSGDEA
UHRF1 binding – blocks human UHRF1 binding to methylated DNA; Q96T88; UHRF1 binding to methylated oligo, TR-FRET; inhibition, % at 4.4 µM; 0.75% of 370,000 active; in the data active = inhibition above about 21%;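 also: UHRF1 SRA domain binding a hemimethylated CpG hairpin DNA probe; 0% = median of test compound wells and 100% = reference inhibitor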
PLC-gamma1 inh – inhibitors of human phospholipase C gamma1; P19174; purified PLC-gamma1, fluorogenic substrate, fluorescence; inhibition, % at 12.2 µM; 0.84% of 370,000 active; AID 720700; in the data active = inhibition above about 9.5%
IN multimer act – counter-screen for LEDGF/p75 integration inhibitors: HIV-1 integrase multimerization activators | shares compounds with LEDGF integ inh | TR-FRET HIV-1 integrase multimerization, biochemical | activation, % at 7.7 µM | 17% of 2,000 active | AID 1053131; in the data active = activation above about 8.9%
TRFRET interf – TR-FRET optical interference, LEDGF/p75 integration counter-screen | shares compounds with LEDGF integ inh | 2,000 tested, under 10 active | inhibition, % at 7.7 µM | TR-FRET optical interference counterscreen, HIV-1 IN multimerization;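 active = inhibition above the mean over all tested compounds plus 3 SD, which no compound reached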;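 also: 0% = integrase with antibodies and DMSO and 100% = antibodies without integrase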
LEDGF integ conf – LEDGF/p75-dependent HIV-1 integration inhibition, confirmation; 36% of 2,000 active; AID 1053136; inhibition, % at 3.7 µM; TR-FRET LEDGF/p75-dependent HIV-1 integration, biochemical; shares compounds with LEDGF integ inh; in the data active = inhibition above about 14%
Starred values were filed as active, the others as inactive; i = inactive; nt = no result given. Rows were chosen to be rich in hits. Some 2.4% of all compounds tested hit in one or more screens of this group.

SMILES	LEDGF integ inh	PLCb3 inh	MBD2 inh	UHRF1 binding	PLC-gamma1 inh	IN multimer act	TRFRET interf	LEDGF integ conf
CN1Cc2nnn(CC3CCCCC3)c2-c2ccccc2S1(=O)=O	3.8	3.3	0.5	2.5	2.3	nt	nt	nt
C=CS(=O)(=O)N(Cc1nnn(Cc2ccccc2)c1Br)[C@@H](CC(C)C)C(=O)OC	3.6	-0.9	2.5	1.9	-2.7	nt	nt	nt
O=C(Cn1cc(COc2ccc(-n3cccc3)cc2)nn1)NS(=O)(=O)c1ccccc1C(F)(F)F	26.6*	-7.8	1.4	6.5	-5.7	1.3	-4.8	-13.5
C[C@H]1C(=O)N2[C@@H](C[C@]3(c4c[nH]c5ccccc45)c4ccccc4N(S(=O)(=O)c4ccccc4)[C@H]23)C(=O)N1C	-2.3	-2.9	3.8	2.4	-2.4	nt	nt	nt
CC(C)CSc1nnc(-c2ccco2)n1C	23.4*	2.8	4.6	1.2	1.4	-2.5	12.9	-0.3
COc1ccc(S[C@]2(C(=O)N3CCOCC3)CC(=O)N(c3ccsc3)[C@@H]2c2ccc(OC)cc2)cc1	3.4	3.7	-0.9	0.6	3.4	nt	nt	nt
CCOC(=O)[C@]12CCCCC/C=C\1N(CCc1ccc(Cl)cc1)C(=O)[C@H]2CC(=O)NCCc1ccccc1OC	18.0*	-0.5	2.6	-2.4	-3.3	-0.2	1.0	-3.7
Cc1ccc(Oc2ncccc2C(=O)NCC(=O)O)cc1	17.0*	-3.5	-6.3	0.4	8.8	0.0	0.0	0.1
COc1cc(NC(=O)c2[nH]c(C)c(C(C)=O)c2C)c(OC)cc1Cl	-0.3	-8.1	1.7	0.8	-1.8	nt	nt	nt
COc1cccc(NC(=O)CSc2nnc(-c3ccoc3C)n2-c2ccccc2)c1	29.3*	1.1	-2.7	-2.9	0.5	1.6	-5.6	-12.9
COc1cccc(-c2nnc(NC(=O)CCS(=O)(=O)c3ccc(F)cc3)o2)c1	15.5*	4.2	-2.2	-1.4	-0.3	5.3	-27.7	-2.8
COC(=O)CCCC1=CC2=CC(=O)C(C)(OC(=O)c3cccs3)C(=O)C2=CN1Cc1ccco1 (stereo not drawn)	24.8*	-17.7	-1.0	12.6	-6.8	1.6	-6.0	17.7*
CCOC(=O)[C@]12CCCC=C1N(Cc1ccccc1)C(=O)[C@H](CC(=O)N1CCCCCC1)C2	22.9*	0.8	0.1	2.1	1.7	2.4	-12.1	-9.6
Clc1ccc(CNc2ncccn2)cc1	-4.8	-8.5	2.6	3.9	4.5	nt	nt	nt
O=C(OC12CCCN(C1)/C(=C/c1ccc(Cl)cc1)C2)c1cccc(F)c1 (stereo not drawn)	3.3	-1.8	-5.9	-1.4	-1.0	nt	nt	nt
Cc1ccc(S(=O)(=O)NN=C2CC3CCC2(C)C3(C)C)cc1 (stereo not drawn)	17.1*	3.8	2.2	-0.1	5.4	1.8	-9.0	-3.3
CCCCNC(=O)NC12CC3CC(CC(C3)C1)C2	1.6	-1.9	0.2	-2.0	3.1	nt	nt	nt
C[C@@H]1O[C@@H](O[C@@H]2[C@@H](O)[C@H](OCCc3ccc(O)c(O)c3)O[C@H](CO)[C@H]2OC(=O)/C=C/c2ccc(O)c(O)c2)[C@H](O)[C@H](O)[C@H]1O	86.5*	-17.2	5.1	9.5	-11.3	36.6*	-184.5	88.4*
O=C(NC1CCCCN(Cc2cccc(Cl)c2)C1=O)c1ccc(-c2ccccc2)cc1 (stereo not drawn)	-4.3	1.2	-3.3	0.8	0.4	nt	nt	nt
CCc1ccc(CCNC(=O)OC2CC3CC2[C@H]2CCCCN2C3)cc1 (stereo partly drawn)	1.6	-2.3	-0.6	3.4	1.0	nt	nt	nt
COc1ccc(C2C(C#N)=C(N)OC3=C2C(=O)CC(C)(C)C3)cc1Cn1nc(C)c([N+](=O)[O-])c1C (stereo not drawn)	14.5*	1.4	-1.8	-1.9	2.6	1.2	-6.2	-4.8
Cc1ccc(C)c(NC(=O)CSc2sc3c(O)cc(=O)[nH]c3c2C#N)c1	2.9	-32.9	1.4	15.3	-22.4	nt	nt	nt
O=C(NC(Cc1ccccc1)C(=O)O)/C(=C\c1ccco1)NC(=O)c1ccccc1Br (stereo not drawn)	16.5*	-18.7	0.8	0.2	-24.1	0.4	-1.8	0.6

Bioassay records: PubChem, The Scripps Research Institute Molecular Screening Center
